Measured values: the supplement of paper PMC6555819

Key:
Assay in all cases: PBM binding z-score (relative to random genomic background probes); higher = stronger binding; sequences stand for … in GC…GCGATTGACAGCGTAGAATGAAGG
[1] = system: RARb homodimer (NR concentration 270 nM)
How it was run: (§1)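 Binding z-scores take random background probes as their reference. They come from custom Agilent 4×180K protein-binding microarrays incubated 1 h with ligand-free nuclear receptor dimers, with antibodies against each partner (one per run) detecting binding. Scanned fluorescence was regression-normalized.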

[2] = system: RARg:RXRa (NR concentration 270 nM, RXRa partner concentration 90 nM)
How it was run: as §1

[3] = system: RARg homodimer (NR concentration 270 nM)
How it was run: as §1

[4] = system: RXRa DBDmut IVT, anti-RXR (DBD mutation: RXRa K156A/R161A, NR concentration 90 nM)
How it was run: as §1

[5] = system: RXRa homodimer (NR concentration 180 nM)
How it was run: as §1

[6] = system: THRa:RXRa (NR concentration 90 nM, RXRa partner concentration 90 nM)
How it was run: as §1

[7] = system: THRa homodimer (NR concentration 90 nM)
How it was run: as §1

[8] = system: VDR homodimer (NR concentration 270 nM)
How it was run: as §1

| Sequence | PBM binding z-score [1] | PBM binding z-score [2] | PBM binding z-score [3] | PBM binding z-score [4] | PBM binding z-score [5] | PBM binding z-score [6] | PBM binding z-score [7] | PBM binding z-score [8] |
| --- | --- | --- | --- | --- | --- | --- | --- | --- |
| ATACGTAGGTTAAGGGTCATTCAGGTTGGTTCGC | 4.06 | 5.01 | 3.58 | 2.11 | 6.29 | 3.72 | 1.6 | 4.36 |
| AATACAGGGTCATCGTAGGCCAAAGTACGCACAG | 3.71 | 5.86 | 5.3 | 3.63 | 6.87 | 4.53 | 1.34 | 3.98 |
| GCGACTGGGGCAAAGCAGGTTACCATTAGGTTGG | 0.874 | 0.369 | 0.722 | -0.196 | 0.428 | 2.77 | -0.429 | -0.578 |
| CGTCCAAGGTCATAGGAGGTCAGTCAAGACAGAT | 5.57 | 6.78 | 7.57 | 3.37 | 6.76 | 5.43 | 3.34 | 4.33 |
| TTACCAAGGTTAAGGTCGTTGATCCCTCTGTAGA | 2.57 | 2.63 | 2.31 | 1.41 | 3.4 | 3.73 | 3.45 | 2.83 |
| ACAGACAGCTGATGAAGGTAACTCAGGCTATCAT | -0.303 | 0.146 | 0.225 | -0.306 | 0.083 | 0.595 | -0.25 | 0.0545 |
| AATACAGGGTCACTAGGCAAGAGTAGGTACGAAT | 2.95 | 5.02 | 4.81 | 2.61 | 5.45 | 3.48 | 1.19 | 2.42 |
| ACTTACGGGTCAAAGAGGTTATAGCACGCGTATA | 3.42 | 5.32 | 4.72 | 2.54 | 6.31 | 3.45 | 0.218 | 3.59 |
| TGAATGAGGTAAAAGATCAGGGAACGTGGCGTCG | -0.605 | 0.328 | 0.294 | -0.708 | 0.851 | 1.3 | -0.2 | -0.398 |
